We go through 2 molecules from the supplement of paper PMC8728848.

About 410 targets per protein were measured; listed, in parts, are those with the strongest signals and a random draw of the rest.

Test in all cases: glycan array binding signal (z-score within array); higher = stronger binding
Common to all, as to conditions: glycan notation: IUPAC condensed, linker removed

Test [1] addresses Fuc(a1-2)Gal(b1-4)GlcNAc(b1-3)Gal(b1-4)GlcNAc. The essentials:
(§1)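 Columns mapping to the same glycan were averaged after glycan names were converted to IUPAC-condensed notation. The data come from 3228 arrays in the Consortium for Functional Glycomics database, limited to those with an available protein sequence. Binding is reported as a within-array Z-score averaged across arrays of one protein sequence and across linkers.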

Test [2] addresses Gal(b1-3)GalNAc(b1-3)Gal(b1-4)Glc. An outline of the steps: as §1
Test [3] deals with Gal(b1-4)GlcNAc(b1-2)Man(a1-3)[Gal(b1-4)GlcNAc(b1-2)Man(a1-6)]Man(b1-4)GlcNAc(b1-4)GlcNAc. The essentials:
as §1

Test [4] has as its target GlcNAc(b1-2)Man(a1-3)[GlcNAc(b1-2)Man(a1-6)]Man(b1-4)GlcNAc(b1-4)GlcNAc. The essentials: as §1
Test [5] deals with GlcNAc(b1-3)Gal(b1-4)GlcNAc. An outline of the steps: as §1
The target of test [6] is Man(a1-2)Man(a1-3)[Man(a1-3)[Man(a1-6)]Man(a1-6)]Man(b1-4)GlcNAc(b1-4)GlcNAc. An outline of the steps:
as §1

The target of test [7] is Man(a1-3)[Man(a1-6)]Man(b1-4)GlcNAc(b1-4)GlcNAc. The essentials: as §1
The target of test [8] is Neu5Ac(a2-6)Gal(b1-4)GlcNAc(b1-2)Man(a1-3)[Neu5Ac(a2-6)Gal(b1-4)GlcNAc(b1-2)Man(a1-6)]Man(b1-4)GlcNAc(b1-4)GlcNAc. The essentials: as §1
Test [9] addresses Neu5Ac(a2-6)Gal(b1-4)GlcNAc(b1-3)Gal(b1-4)[Fuc(a1-3)]GlcNAc(b1-3)Gal(b1-4)[Fuc(a1-3)]GlcNAc. An outline of the steps:
as §1

The target in test [10] is Neu5Ac(a2-6)GalNAc(b1-4)GlcNAc. An outline of the steps: as §1
The target of test [11] is GlcNAc(b1-4)GlcNAc(b1-4)GlcNAc. An outline of the steps:
as §1

In test [12] the target is Man(a1-2)Man(a1-3)[Man(a1-2)Man(a1-6)]Man(a1-6)[Man(a1-2)Man(a1-2)Man(a1-3)]Man(b1-4)GlcNAc(b1-4)GlcNAc. The essentials: as §1
A further test addresses Man(a1-6)Man. An outline of the steps:
as §1

The target in test [13] is Neu5Ac(a2-3)Gal(b1-3)]Neu5Ac(a2-3)Gal(b1-4)]GlcNAc. An outline of the steps: as §1
Test [14] concerns the target Neu5Ac(a2-3)Gal(b1-4)GlcNAc(b1-2)Man. An outline of the steps: as §1
In test [15] the target is Neu5Ac(a2-3)Gal(b1-4)GlcNAc(b1-3)Gal(b1-4)GlcNAc(b1-6)[Gal(b1-3)]GalNAc. The essentials:
as §1

The target in test [16] is Neu5Ac(a2-3)Gal(b1-4)GlcNAc(b1-6)GalNAc. The essentials: as §1
The target in test [17] is Neu5Ac(a2-3)Gal(b1-4)GlcNAc(b1-6)[Gal(b1-3)]GalNAc. An outline of the steps: as §1
The target in test [18] is Neu5Ac(a2-3)Gal(b1-4)GlcNAc6S. The essentials:
as §1

Test [19] concerns the target Neu5Ac(a2-3)Gal(b1-4)[Fuc(a1-3)]GlcNAc(b1-3)Gal(b1-4)GlcNAc. An outline of the steps:
as §1

The target in test [20] is Neu5Ac(a2-3)Gal(b1-4)[Fuc(a1-3)]GlcNAc6S. The essentials: as §1
Another test has as its target Neu5Ac(a2-3)GalNAc. The essentials: as §1
Test [21] deals with Neu5Ac(a2-3)GalNAc(b1-4)GlcNAc. The essentials: as §1
In test [22] the target is Neu5Ac(a2-6)Gal(b1-4)GlcNAc(b1-2)Man(a1-3)Man(b1-4)GlcNAc(b1-4)GlcNAc. An outline of the steps:
as §1

For test [23], the target named is Neu5Ac(a2-6)Gal(b1-4)GlcNAc(b1-3)Gal(b1-3)GlcNAc. The essentials: as §1
Test [24] addresses Neu5Ac(a2-6)Gal(b1-4)GlcNAc(b1-3)[Neu5Ac(a2-6)Gal(b1-4)GlcNAc(b1-6)]GalNAc. The essentials: as §1
Test [25] deals with Neu5Ac(a2-6)Gal(b1-4)GlcNAc(b1-6)[Gal(b1-3)GlcNAc(b1-3)]Gal(b1-4)Glc. An outline of the steps:
as §1

For test [26], the target named is Neu5Ac(a2-8)Neu5Ac(a2-8)Neu5Ac. An outline of the steps: as §1
The target of a further test is Neu5Ac(b2-6)GalNAc. An outline of the steps:
as §1

Test [27] concerns the target Neu5Gc(a2-3)Gal(b1-4)GlcNAc(b1-3)Gal(b1-4)GlcNAc(b1-2)Man(a1-3)[Neu5Gc(a2-3)Gal(b1-4)GlcNAc(b1-3)Gal(b1-4)GlcNAc(b1-2)Man(a1-6)]Man(b1-4)GlcNAc(b1-4)GlcNAc. An outline of the steps: as §1
In test [28] the target is Neu5Gc(b2-6)Gal(b1-4)GlcNAc. An outline of the steps: as §1

B1: Tulipa lectin C-1 (Tulipa hybrid) (protein)
chain: MGMALVVALAVALASTVAGQQNVLLSGNTLANEESLSYGSVKFIMQNDCNLVLYGGGFQSNTASNGKKCTLTLNNNGHLIINDGLTGRVVWRNSNAQNPVGRYAAVLRPAPGTADVAIYGPAIWSTNDEFSYQESGVVPHKLGRETPNLPRMQNLLFSGQTLYGTDGMLSSNDGSTTFELSKCQLSLSLGNEVKWKVAPTVENGKENYCHVRLDHRGHLSLLNDDNVVLFRSIPTNGVEPPIGDYVLIVEKGAGYIYGPPIWNTYDNRRYKVASA
For the molecule B1, the “glycan array binding signal (z-score)” value was -0.2 in test [1]; -0.226 in test [2]; 5.37 in [3]; 4.39 in test [4]; -0.23 in test [5]; -0.179 in test [6]. The “glycan array binding signal (z-score)” value in test [7] is 4.98; in test [8], 5.26; in [9], -0.093; in [10], -0.003.

B2: EULS2 M4 (Oryza sativa) (protein)
chain: MVYCRANPNYAMTARNGAVVLAPANPKDEYQHWIKDMRWSTSIKDEEGYPAFALVNKATGQAIKHSLGQSHPVRLVPYNPEVMDESVLWTESRDVGNGFRCIRMVNNIYLNFDAFHGDKYHGGVRDGTDIVLWKWCEGDSLRWKIQPYYILEQKLISEEDLNSAVDHHHHHH
Turning to B2, the “glycan array binding signal (z-score)” value in test [11] was -0.101; in [12], -0.4; with Man(a1-6)Man, 0.713; in test [13], -0.232; in test [14], 7.63; in test [15], -0.233. For the same molecule, the “glycan array binding signal (z-score)” value in test [16] is -0.226; in test [17], -1.27; in test [18], 4.39; in [19], 0.35; in [20], -0.364; with Neu5Ac(a2-3)GalNAc it was 0.083. The “glycan array binding signal (z-score)” value in test [21] was 0.042; in test [22], -0.572; in test [23] it was 2.81; in test [9], 4.01; in [24] it was 7.46; in test [25], -0.428. Also, the “glycan array binding signal (z-score)” value in test [26] was -0.325; with Neu5Ac(b2-6)GalNAc, 0.656; in test [27], -0.344; in test [28], -0.504.
